Laboratory results published in the supplement of paper PMC4466140.

B1: unnamed (peptide)
chain: NSVPIMPTLPPRPYI
B2: unnamed (peptide)
chain: AIPPPVPNRPGGTTN

molecular target: SpBzz1-D2; assay: SPOT peptide array binding signal intensity (averaged, normalized) (arbitrary units (background-subtracted, floor 0; scale differs between SH3 domains)); higher = stronger binding of the SH3 domain to the peptide
How it was run: (§1)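 Peptides were synthetic 15-mers on cellulose membranes, with every cysteine replaced by serine. They were incubated overnight at 4°C with GST-SH3 domains from four yeast species at 10 μg/ml in TBS-based blocking buffer. Binding signal, the replicate-averaged normalized and background-subtracted spot intensity, is in arbitrary units that differ between domains.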

Binder	SPOT peptide array binding signal intensity
B1	0.5
B2	0.5

molecular target: SpCyk3; assay: as above
How it was run: as §1

Binder	SPOT peptide array binding signal intensity
B1	6
B2	1

molecular target: SpHof1; assay: as above
How it was run: as §1

Binder	SPOT peptide array binding signal intensity
B1	6.5
B2	≤ 0

molecular target: SpHof1-2; assay: as above
How it was run: as §1

Binder	SPOT peptide array binding signal intensity
B1	34.5
B2	≤ 0

molecular target: SpHof1-3; assay: as above
How it was run: as §1

Binder	SPOT peptide array binding signal intensity
B1	18.8
B2	16

molecular target: SpHse1; assay: as above
How it was run: as §1

Binder	SPOT peptide array binding signal intensity
B1	214
B2	8.5

molecular target: SpLsb1; assay: as above
How it was run: as §1

Binder	SPOT peptide array binding signal intensity
B1	523
B2	959

molecular target: SpLsb4; assay: as above
How it was run: as §1

Binder	SPOT peptide array binding signal intensity
B1	4060
B2	2930

molecular target: SpMyo1; assay: as above
How it was run: as §1

Binder	SPOT peptide array binding signal intensity
B1	378
B2	9.5

molecular target: SpNbp2; assay: as above
How it was run: as §1

Binder	SPOT peptide array binding signal intensity
B1	76.5
B2	6.5

molecular target: SpPex13; assay: as above
How it was run: as §1

Binder	SPOT peptide array binding signal intensity
B1	25
B2	≤ 0

molecular target: SpRvs167; assay: as above
How it was run: as §1

Binder	SPOT peptide array binding signal intensity
B1	1070
B2	2560

molecular target: SpSla1-D1-D2; assay: as above
How it was run: as §1

Binder	SPOT peptide array binding signal intensity
B1	≤ 0
B2	≤ 0

molecular target: SpSla1-D3; assay: as above
How it was run: as §1

Binder	SPOT peptide array binding signal intensity
B1	21.5
B2	≤ 0

molecular target: AgAbp1; assay: as above
How it was run: as §1

Binder	SPOT peptide array binding signal intensity
B2	≤ 0

molecular target: AgBbc1; assay: as above
How it was run: as §1

Binder	SPOT peptide array binding signal intensity
B2	1380

molecular target: AgBem1-D1; assay: as above
How it was run: as §1

Binder	SPOT peptide array binding signal intensity
B2	≤ 0

molecular target: AgBzz1-D1; assay: as above
How it was run: as §1

Binder	SPOT peptide array binding signal intensity
B2	61

molecular target: AgBzz1-D2; assay: as above
How it was run: as §1

Binder	SPOT peptide array binding signal intensity
B2	≤ 0

molecular target: AgCyk3; assay: as above
How it was run: as §1

Binder	SPOT peptide array binding signal intensity
B2	≤ 0

molecular target: AgFus1; assay: as above
How it was run: as §1

Binder	SPOT peptide array binding signal intensity
B2	≤ 0

molecular target: AgHof1; assay: as above
How it was run: as §1

Binder	SPOT peptide array binding signal intensity
B2	≤ 0

molecular target: AgHse1; assay: as above
How it was run: as §1

Binder	SPOT peptide array binding signal intensity
B2	13

molecular target: AgLsb1; assay: as above
How it was run: as §1

Binder	SPOT peptide array binding signal intensity
B2	373

molecular target: AgLsb4; assay: as above
How it was run: as §1

Binder	SPOT peptide array binding signal intensity
B2	1024

molecular target: AgMyo5; assay: as above
How it was run: as §1

Binder	SPOT peptide array binding signal intensity
B2	3.5

molecular target: AgNbp2; assay: as above
How it was run: as §1

Binder	SPOT peptide array binding signal intensity
B2	≤ 0

molecular target: AgRvs167; assay: as above
How it was run: as §1

Binder	SPOT peptide array binding signal intensity
B2	269

molecular target: AgSho1; assay: as above
How it was run: as §1

Binder	SPOT peptide array binding signal intensity
B2	≤ 0

molecular target: AgSla1-D1-D2; assay: as above
How it was run: as §1

Binder	SPOT peptide array binding signal intensity
B2	≤ 0

molecular target: AgSla1-D3; assay: as above
How it was run: as §1

Binder	SPOT peptide array binding signal intensity
B2	≤ 0

molecular target: CaAbp1-D1; assay: as above
How it was run: as §1

Binder	SPOT peptide array binding signal intensity
B2	≤ 0

molecular target: CaAbp1-D2; assay: as above
How it was run: as §1

Binder	SPOT peptide array binding signal intensity
B2	≤ 0

molecular target: CaBbc1; assay: as above
How it was run: as §1

Binder	SPOT peptide array binding signal intensity
B2	2040

molecular target: CaBem1-D1; assay: as above
How it was run: as §1

Binder	SPOT peptide array binding signal intensity
B2	0.5

molecular target: CaBzz1-D1; assay: as above
How it was run: as §1

Binder	SPOT peptide array binding signal intensity
B2	570

molecular target: CaBzz1-D2; assay: as above
How it was run: as §1

Binder	SPOT peptide array binding signal intensity
B2	79

molecular target: CaCyk3; assay: as above
How it was run: as §1

Binder	SPOT peptide array binding signal intensity
B2	192

molecular target: CaFus1; assay: as above
How it was run: as §1

Binder	SPOT peptide array binding signal intensity
B2	≤ 0

molecular target: CaHof1; assay: as above
How it was run: as §1

Binder	SPOT peptide array binding signal intensity
B2	0.5

molecular target: CaHse1; assay: as above
How it was run: as §1

Binder	SPOT peptide array binding signal intensity
B2	1.75

molecular target: CaLsb1; assay: as above
How it was run: as §1

Binder	SPOT peptide array binding signal intensity
B2	1

molecular target: CaLsb4; assay: as above
How it was run: as §1

Binder	SPOT peptide array binding signal intensity
B2	2490

molecular target: CaMyo5; assay: as above
How it was run: as §1

Binder	SPOT peptide array binding signal intensity
B2	≤ 0

molecular target: CaNbp2; assay: as above
How it was run: as §1

Binder	SPOT peptide array binding signal intensity
B2	1

molecular target: CaRvs167; assay: as above
How it was run: as §1

Binder	SPOT peptide array binding signal intensity
B2	1180

molecular target: CaRvs167-3; assay: as above
How it was run: as §1

Binder	SPOT peptide array binding signal intensity
B2	1.25

molecular target: CaSho1; assay: as above
How it was run: as §1

Binder	SPOT peptide array binding signal intensity
B2	7

molecular target: CaSla1-D1-D2; assay: as above
How it was run: as §1

Binder	SPOT peptide array binding signal intensity
B2	≤ 0

molecular target: CaSla1-D3; assay: as above
How it was run: as §1

Binder	SPOT peptide array binding signal intensity
B2	≤ 0

molecular target: ScAbp1; assay: as above
How it was run: as §1

Binder	SPOT peptide array binding signal intensity
B2	≤ 0

molecular target: ScBbc1; assay: as above
How it was run: as §1

Binder	SPOT peptide array binding signal intensity
B2	515

molecular target: ScBem1-D1; assay: as above
How it was run: as §1

Binder	SPOT peptide array binding signal intensity
B2	≤ 0

molecular target: ScBzz1-D1; assay: as above
How it was run: as §1

Binder	SPOT peptide array binding signal intensity
B2	5

molecular target: ScBzz1-D2; assay: as above
How it was run: as §1

Binder	SPOT peptide array binding signal intensity
B2	1.5

molecular target: ScCyk3; assay: as above
How it was run: as §1

Binder	SPOT peptide array binding signal intensity
B2	≤ 0

molecular target: ScFus1; assay: as above
How it was run: as §1

Binder	SPOT peptide array binding signal intensity
B2	≤ 0

molecular target: ScHof1; assay: as above
How it was run: as §1

Binder	SPOT peptide array binding signal intensity
B2	3

molecular target: ScHse1; assay: as above
How it was run: as §1

Binder	SPOT peptide array binding signal intensity
B2	8

molecular target: ScLsb1; assay: as above
How it was run: as §1

Binder	SPOT peptide array binding signal intensity
B2	1120

molecular target: ScLsb2; assay: as above
How it was run: as §1

Binder	SPOT peptide array binding signal intensity
B2	302

molecular target: ScLsb3; assay: as above
How it was run: as §1

Binder	SPOT peptide array binding signal intensity
B2	1950

molecular target: ScLsb4; assay: as above
How it was run: as §1

Binder	SPOT peptide array binding signal intensity
B2	857

molecular target: ScMyo3; assay: as above
How it was run: as §1

Binder	SPOT peptide array binding signal intensity
B2	26

molecular target: ScMyo5; assay: as above
How it was run: as §1

Binder	SPOT peptide array binding signal intensity
B2	1.75

molecular target: ScNbp2; assay: as above
How it was run: as §1

Binder	SPOT peptide array binding signal intensity
B2	15

molecular target: ScPex13; assay: as above
How it was run: as §1

Binder	SPOT peptide array binding signal intensity
B2	858

molecular target: ScRvs167; assay: as above
How it was run: as §1

Binder	SPOT peptide array binding signal intensity
B2	1860

molecular target: ScSho1; assay: as above
How it was run: as §1

Binder	SPOT peptide array binding signal intensity
B2	≤ 0

molecular target: ScSla1-D1-D2; assay: as above
How it was run: as §1

Binder	SPOT peptide array binding signal intensity
B2	13.5

molecular target: ScSla1-D3; assay: as above
How it was run: as §1

Binder	SPOT peptide array binding signal intensity
B2	≤ 0

molecular target: SpAbp1-D1; assay: as above
How it was run: as §1

Binder	SPOT peptide array binding signal intensity
B2	≤ 0

molecular target: SpBbc1; assay: as above
How it was run: as §1

Binder	SPOT peptide array binding signal intensity
B2	358

molecular target: SpBzz1-D1; assay: as above
How it was run: as §1

Binder	SPOT peptide array binding signal intensity
B2	146
